Measured values reported in paper PMC6212790, “How bacterial xenogeneic silencer rok distinguishes foreign from self DNA in its resident genome”.
In all, about 33,000 sequences were measured (“e-score”: median about -0.038, highest 2% from about 0.33 on). For the sample, the highest values were picked, then their nearest neighbours and some sequences at random.

These sequences were tested against T1, GST-Rok-C97-191 (Bacillus subtilis subsp. subtilis str. …, UniProt O34857 97-191) (assay: protein binding microarray; Rok is a gene silencer of Bacillus subtilis; high values mean tight binding). Conditions: protein: recombinant; tags: GST (pTH5325, pDEST15-Magic modified); dsDNA, one strand shown.
T1 sequence: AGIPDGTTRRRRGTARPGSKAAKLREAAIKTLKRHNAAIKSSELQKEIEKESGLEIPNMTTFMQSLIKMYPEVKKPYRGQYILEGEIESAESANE
Procedure, shortened: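 Every oligonucleotide joins a 25-mer constant primer to a 35-mer variable part drawn from a de Bruijn sequence of order 10, so each non-palindromic 8-mer appears at least 32 times and each palindromic 8-mer 16 times. The preference for every 8-mer is reported as a unitless, rank-based enrichment score (E-score). This score spans 0.5 for the most favored 8-mer to −0.5 for the most disfavored.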
For TATGACAA, the binding signal was -0.00238 E-score. TAGTATAA showed a binding signal of 0.413 E-score. AAATAATA showed a binding signal of 0.317 E-score. Sequence AACTACTC has a binding signal of 0.363 E-score. Work on AACATCCG yielded a binding signal of 0.0335 E-score. Work on GTAAATAC yielded a binding signal of 0.336 E-score. Sequence AAAGCCAT has a binding signal of -0.088 E-score. In the case of GGTAGGAA, the binding signal is reported as 0.247 E-score. ATTATAGC showed a binding signal of 0.189 E-score. AGGTAATG showed a binding signal of 0.113 E-score. AGACTACC was tested, and the binding signal was 0.268 E-score. GAGTACAA was tested, and the binding signal was 0.136 E-score. ATTTAGGG gave a binding signal of -0.024 E-score. Sequence CAATTGTG has a binding signal of 0.0188 E-score. GTAATTTA gave a binding signal of 0.353 E-score. CTAATTTA gave a binding signal of 0.305 E-score. For ATATGGTG, the binding signal was 0.159 E-score. Sequence GTCTACGA has a binding signal of -0.0769 E-score. AAATTTAG showed a binding signal of 0.242 E-score. With AGGTGAAG the binding signal was -0.109 E-score. Sequence GAATTCTC has a binding signal of 0.0595 E-score. CCAAACTA showed a binding signal of 0.376 E-score. Sequence GACAACTA has a binding signal of 0.295 E-score. Work on GTAACTAC yielded a binding signal of 0.417 E-score. Work on AGAGGTTG yielded a binding signal of -0.0137 E-score. AAGATAAA was tested, and the binding signal was 0.314 E-score. Work on TAGATACA yielded a binding signal of 0.329 E-score. In the case of AATGTACG, the binding signal is reported as 0.155 E-score. ATTAATAC was tested, and the binding signal was 0.335 E-score. In the case of ATTTGGAA, the binding signal is reported as 0.102 E-score. In the case of ATTGGTAC, the binding signal is reported as 0.278 E-score. AAAGTAGA gave a binding signal of 0.298 E-score. For ATCTACGA, the binding signal was 0.333 E-score. CATGACTC showed a binding signal of 0.0199 E-score. In the case of AGCTTTGA, the binding signal is reported as 0.0387 E-score. Sequence GAACTACC has a binding signal of 0.367 E-score. For TAGAACTA, the binding signal was 0.368 E-score. Work on TCATACCA yielded a binding signal of 0.0725 E-score. ATGCCCGA showed a binding signal of -0.167 E-score. In the case of ACTAGTAA, the binding signal is reported as 0.423 E-score. GAAATACC gave a binding signal of 0.289 E-score. CATAGCTC gave a binding signal of 0.00142 E-score. For CTTGTGGC, the binding signal was -0.167 E-score. In the case of ACTACAAT, the binding signal is reported as 0.329 E-score. Work on GAGTAGAA yielded a binding signal of 0.279 E-score. In the case of AGTAACTC, the binding signal is reported as 0.0388 E-score. With ACGGCAAT the binding signal was 0.0959 E-score. Work on CCTGTATA yielded a binding signal of 0.157 E-score. ATTTCGCG gave a binding signal of 0.158 E-score. Sequence ATATAATG has a binding signal of 0.3 E-score. For GTATACCA, the binding signal was 0.267 E-score. In the case of CAACGGAC, the binding signal is reported as -0.085 E-score. With ACTGAAGG the binding signal was -0.0541 E-score. In the case of GGCGACTA, the binding signal is reported as -0.103 E-score. Sequence AATAATAG has a binding signal of 0.405 E-score. In the case of AGTTCTAG, the binding signal is reported as 0.236 E-score. ATAATGTG gave a binding signal of 0.167 E-score. For GAACATAA, the binding signal was 0.144 E-score. In the case of AGTACGAG, the binding signal is reported as 0.125 E-score. GAGATAGA was tested, and the binding signal was 0.15 E-score. Sequence AACTACGC has a binding signal of 0.126 E-score. In the case of CATATTGC, the binding signal is reported as 0.0992 E-score. Work on AAATCTAT yielded a binding signal of 0.4 E-score. In the case of AGCGGGAG, the binding signal is reported as -0.145 E-score. CAGGTCAA gave a binding signal of -0.108 E-score. In the case of ATACTTTA, the binding signal is reported as 0.196 E-score. For CCTATAAG, the binding signal was 0.0895 E-score. In the case of GAAAGTAA, the binding signal is reported as 0.226 E-score. GTTATTTA gave a binding signal of 0.273 E-score. CTAAGTCA was tested, and the binding signal was -0.0334 E-score. ACTAAATG gave a binding signal of 0.226 E-score. With CGAAACAA the binding signal was 0.0284 E-score. For ATCTATTA, the binding signal was 0.353 E-score. For CTGCAGGC, the binding signal was -0.199 E-score. In the case of ATCGTTTG, the binding signal is reported as -0.0549 E-score. Sequence CTATGAGC has a binding signal of -0.0781 E-score. AATCTAGT gave a binding signal of 0.282 E-score. ACAACCAA showed a binding signal of 0.0769 E-score. For ACAGGCGT, the binding signal was -0.077 E-score. Work on GAGTGAAC yielded a binding signal of 0.0307 E-score. For TATACATA, the binding signal was 0.401 E-score. ACTAGCTA showed a binding signal of 0.397 E-score. Sequence CGATAGAA has a binding signal of 0.359 E-score. CTAGTTAC was tested, and the binding signal was 0.38 E-score. With ACCAGGAC the binding signal was -0.0513 E-score. ATTACCTG gave a binding signal of 0.0992 E-score. In the case of CAATTGTA, the binding signal is reported as 0.251 E-score. ATAGATTA showed a binding signal of 0.331 E-score. Sequence CTGTACAA has a binding signal of 0.0696 E-score. Work on TCCTGCGA yielded a binding signal of -0.149 E-score. CATCCATC gave a binding signal of -0.0668 E-score. Work on GCTGGTTA yielded a binding signal of 0.0982 E-score. For AAAGATAC, the binding signal was 0.0421 E-score. Sequence AGAGGTAA has a binding signal of 0.149 E-score. GCTCGAGC was tested, and the binding signal was -0.176 E-score. TAAGTCAA showed a binding signal of -0.0154 E-score. AATATACT was tested, and the binding signal was 0.367 E-score.
